Only some compounds are listed: those with a hit (about 2.5% of all), similar ones and a draw of the others.
D2 antagonist – antagonists of human D2 dopamine receptor; P14416; HEK293 TREx D2 cells, calcium flux, dopamine EC80; inhibition, % at 10 µM; actives 2% (n = 340,000); in the data active means inhibition above about 30%; inactive means below that, where a call was filed; further: 0% is about no effect
Target sequence (P14416 whole entry, looked up): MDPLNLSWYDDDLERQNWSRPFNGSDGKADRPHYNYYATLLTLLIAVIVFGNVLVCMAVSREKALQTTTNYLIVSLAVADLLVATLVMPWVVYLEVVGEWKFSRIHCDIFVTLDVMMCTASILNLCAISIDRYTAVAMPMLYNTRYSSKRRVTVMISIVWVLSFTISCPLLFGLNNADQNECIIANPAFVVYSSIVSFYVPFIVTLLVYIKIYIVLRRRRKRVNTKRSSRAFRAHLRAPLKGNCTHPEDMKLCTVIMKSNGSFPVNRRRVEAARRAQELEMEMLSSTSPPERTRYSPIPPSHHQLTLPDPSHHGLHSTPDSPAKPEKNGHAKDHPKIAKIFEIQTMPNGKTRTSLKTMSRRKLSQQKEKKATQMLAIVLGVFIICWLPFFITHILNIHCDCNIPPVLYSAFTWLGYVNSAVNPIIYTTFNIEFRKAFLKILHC
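Tetracycline-induced HEK293 T-REx cells expressing D2 force-coupled to calcium signalling were dye-loaded, exposed to compound for 180 s, then challenged with an EC80 of dopamine; calcium flux was followed kinetically for a further 180 s.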
Anesthetic bind – candidate novel general anesthetic via apoferritin binding. apoferritin/1-aminoanthracene competitive binding, fluorescence. AID 485281. Potency, µM (highest dose often 77.5 µM), inactives show top-dose activity change, negative = displacement, hits mostly inhibitors. actives 0.074% (n = 350,000); active means well fitted inhibition curve with a large enough effect; inconclusive means small, poorly fitted or top-dose-only effect; inactive means no such curve, though single readings can be large or run the other way; further: potency means the concentration at half of the fitted maximal effect; on the % scale 0 is the no-effect control and ±100 the full control effect; nearly all actives have a fitted effect of over 20% in size
Target sequence (P02791 2-175 limits assumed): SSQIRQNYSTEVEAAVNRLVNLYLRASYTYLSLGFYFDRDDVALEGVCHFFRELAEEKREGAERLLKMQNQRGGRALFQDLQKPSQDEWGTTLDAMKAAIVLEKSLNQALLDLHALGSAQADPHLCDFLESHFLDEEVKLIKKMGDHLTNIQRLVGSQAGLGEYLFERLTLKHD
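Probe: 1-aminoanthracene (50% saturated, PBS). Protein: horse-spleen apoferritin, 10 uM. Incubation: 10 min, room temperature. Detection: 380 nm excitation, 535 nm emission. Analysis: normalized response, four-parameter Hill.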
D2 PAM-1 – human D2 receptor positive allosteric modulation; DiscoveRx D2 beta-arrestin cells, luminescence, 90 min; 100% = 57 uM dopamine signal; potentiation, % (concentration not given with the values); P14416; AID 624464; actives 0.23% (n = 360,000); in the data active means potentiation above about 50%; inconclusive means mostly about 30% to 49%
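PathHunter D2 cells, attached overnight at 37 deg C, received compound in DMSO plus dopamine at EC20 (50 nM final) for 90 min at 37 deg C. Beta-arrestin recruitment was read as luminescence after 1 h with detection reagent at ambient temperature.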
D2 ag-1 – activates the human D2 dopamine receptor | P14416 | HEK293 T-REx D2 cells, calcium flux agonist mode | activation, % at 2 µM | actives 0.53% (n = 340,000) | AID 485358;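 active means activation over 3 SD above normal in the single-dose calcium agonist read, cut at about 30% in these data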; further: 0% is about no effect
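Agonism scored from kinetic calcium signal (1 read/sec, 180 s) following compound pin transfer, after a 10 s baseline. Cells: HEK293 Trex line expressing inducible D2 receptor coupled to calcium, dye-loaded after overnight culture at 30 C.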
D2 PAM-2 – positively modulates the human D2 dopamine receptor allosterically | potentiation, % at 10 µM | HEK293 T-REx D2, calcium flux, EC20 dopamine potentiation | P14416 | actives 0.34% (n = 340,000);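 active means potentiation over 3 SD above the plate norm, cut at about 30% in these data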; further: 0% is about no effect
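Potentiation of an EC20 dopamine calcium response measured kinetically over 180 s, after a preceding 180 s compound-only read flagging agonists. Cells: inducible Hek293 Trex D2 line, 4000/well, cultured overnight at 30 C before dye loading.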
D2 ag-2 – activates the human D2 dopamine receptor. activation, % (test concentration not listed). P14416. actives 0.084% (n = 360,000). DiscoveRx PathHunter D2 beta-arrestin, luminescence, 90 min; 100% = 57 uM dopamine signal; in the data active means activation above about 40%; inconclusive means between about 15% and that limit
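DiscoveRx PathHunter D2 beta-arrestin cells (2,100/well) attached overnight, then compound-stimulated 90 min at 37 C in HBSS/10 mM HEPES/0.1% Tween-20 buffer; beta-galactosidase complementation read by luminescence after 1 h at ambient temperature. Dopamine 57 uM final (EC100) as control.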
* = called active by the depositor; ? = inconclusive; . = not tested or not shown.

SMILES	D2 antagonist	Anesthetic bind	D2 PAM-1	D2 ag-1	D2 PAM-2	D2 ag-2
CSc1nsc(SCC(=O)Nc2ccc(C(N)=O)cc2)n1	37*	-6%	2	-3	.	-1
O=C(Cc1ccc(Cl)cc1)Nc1ccc(N2CCN(C(=O)c3ccco3)CC2)cc1	-16	-8%	-13	0	32*	1
COc1ccc(Cc2c(O)nc(SCC(=O)N3CCOCC3)[nH]c2=O)cc1	-1	3%	-4	0	-1	-7
CN1CCN(C2=Nc3ccccc3Oc3ccc(Cl)cc32)CC1	91*	-1%	-36	-1	-31	-6
O=Nc1c(-c2ccccc2)n(O)[n+]([O-])c1-c1ccccc1	.	.	-1	.	.	8
CC(C)c1ccc(OCC(=O)Nc2c3c(nn2C(C)(C)C)CS(=O)(=O)C3)cc1	4	.	57*	-1	13	10
N=c1sccn1CC(=O)NCCc1ccc(Cl)cc1Cl	39*	-14%	-24	0	-9	-3
COc1ccccc1N1CCN(C2CCCN(Cc3cccc(O)c3)C2)CC1 (stereo unspecified)	49*	-1%	-2	1	-19	-2
NC(=O)C1CCN(C(=O)COc2ccc3c4c(c(=O)oc3c2)CCCC4)CC1	31*	-11%	-26	2	8	-6
COc1ccccc1CNS(=O)(=O)c1c(C(=O)N2CCCCC2)c(C)n(C)c1C	30*	-4%	-13	0	10	-4
Cc1ccc(C2(C)NC(=O)N(CC(=O)Nc3ccc(S(=O)(=O)Nc4nccs4)cc3)C2=O)cc1 (stereo unspecified)	-1	.	4	-1	31*	3
Cn1cccc1/C=N/N1CCN(c2ccccn2)CC1	25	-17%	-3	31*	-8	4
CNC(=O)c1ccc(-c2sc3nc(N4CCOCC4)c4c(c3c2N)CC(C)(C)OC4)o1	41*	73%	5	-1	-2	-1
CCOc1ccc(N(CC(=O)Nc2ccc(C)cc2)S(=O)(=O)c2c(C)[nH]c(=O)[nH]c2=O)cc1	7	10%	-8	0	1	-4
Cc1cccc2sc(NC(=O)C3CCCO3)nc12 (stereo unspecified)	32*	-7%	-4	0	-4	-1
c1ccc(CN2C3=NCCCN3c3ccccc32)cc1	-25	-16%	-15	-3	12	3
CSc1cccc(NC(=S)NCCCN2CCN(c3ccc(F)cc3)CC2)c1	43*	-6%	-13	1	-21	-2
O=C(Cc1ccc(-n2cccc2)cc1)NC1CCCCC1	15	-5%	3	0	-4	3
Cc1cc(SCC(=O)N/N=C/c2ccc(O)c(O)c2O)c(C)cc1Br	-14	32µM*	57*	-1	-2	?
Cc1csc(=O)n1CCC(=O)OCC(=O)Nc1ccc(S(N)(=O)=O)cc1	54*	.	1	-1	2	0
CCc1ccc(NC(=O)CCC(=O)Nc2nnc(C(C)C)s2)cc1	43*	-3%	-3	1	2	0
Fc1ccc(-c2csc(=S)[nH]2)cc1	31*	-8%	-4	0	-2	-2
Cc1cccc(C)c1OCC(O)Cn1c2ccccc2c2ccccc21 (stereo unspecified)	-20	33%	6	-1	-5	-1
O=C(COC(=O)/C=C/c1ccco1)NCc1ccccc1Cl	33*	-13%	0	0	9	-2
COC(=O)c1c(C(=O)OC)c2ccccn2c1C(=O)c1ccc([N+](=O)[O-])cc1	.	4%	21	.	.	3
SMILES	D2 antagonist	Anesthetic bind	D2 PAM-1	D2 ag-1	D2 PAM-2	D2 ag-2
COc1ccccc1N1CCN(c2ccc(Cl)nn2)CC1	-1	-16%	-4	-1	11	3
C=CCOc1cccc(CNc2ccc3[nH]c(=O)[nH]c3c2)c1	-9	-7%	3	2	-9	1
O=C1CN2C(=N1)N(Cc1ccccc1)c1ccccc12	71*	1%	6	1	-13	0
Cc1ccc(Cn2nnc(C(=O)Nc3cccc(C)c3C)c2N)cc1	-7	?	7	7	.	-6
CCCn1c2ccccc2c2cnn(CC(=O)NC3CCCC(C)C3C)c(=O)c21 (stereo unspecified)	35*	-8%	4	0	-5	0
C=CCn1c(SCC(N)=O)nnc1-c1ccccc1O	2	-16%	10	0	25	0
COc1ccc(C(=O)NC23CC4CC(CC(C4)C2)C3)cc1	-7	-1%	-8	1	-3	0
CC1CN(C(=O)/C=C/c2ccc(SC(F)F)cc2)CC(C)O1 (stereo unspecified)	-4	5%	0	-1	9	3
Cn1nnnc1NCc1ccc(Cl)cc1	0	-5%	-9	0	1	2
CC1(C)C=C(c2ccc(C=O)s2)CC(C)(C)N1	34*	-8%	-13	0	6	-1
CN1CC=C2C(C#N)=C(N)C(C#N)(C#N)[C@H](c3ccoc3)[C@H]2C1	-5	78%	-4	6	-13	3
CNS(=O)(=O)c1ccc(N=Cc2c(C)[nH]n(-c3ccc(C)cc3C)c2=O)cc1	42*	-20%	1	1	-7	-3
c1csc(C(c2nnnn2C2CCCC2)N2CCCC3(CCCCC3)C2)c1 (stereo unspecified)	31*	-12%	-2	0	7	0
Cc1ccc(NC(=O)N2CCN(C/C=C/c3ccccc3)CC2)cc1	-9	-3%	-3	1	0	-2
C[C@@H]1C(NC(=O)c2ccccc2)CC2CC1C2(C)C (stereo partly specified)	-4	?	-11	1	-1	-1
Cc1ccc(NC(=O)C2CCN(S(=O)(=O)c3c(C)noc3/C=C/N(C)C)CC2)cc1	-29	-12%	-12	1	4	-1
COc1cc(OC)cc(-c2nnc(SCC(=O)N(C(C)C)C(C)C)o2)c1	-1	-14%	-4	1	0	-1
COC(=O)C(NC(=O)c1ccco1)(Nc1cc(C)ccn1)C(F)(F)F (stereo unspecified)	-10	6%	-2	0	8	3
COC(=O)CCC(=O)OC1(C)C(=O)C=C2C=C(C3CC3)N(CC3CC3)C=C2C1=O (stereo unspecified)	17	-1%	18	4	-13	7
CCOc1ccc(CN2CCC(n3nccc3NC(=O)c3ccccc3OC)CC2)cc1	38*	-8%	-39	0	-26	-5

Compound activity deposited in PubChem by National Center for Advancing Translational Sciences (NCATS).
